The campaign covered roughly 48,000 compounds. About 13,000 (27%) showed an effect of 50% or more. This is one part of the list.
tested on: Wolbachia pipientis; test: Anti-Wolbachia Cell-Based Screen; format: functional; design: scale not given: in the data most compounds retested in dose-response had high values; settings: 5 µM

Row | SMILES | Percent Effect [%]
1 | Cc1noc(C)c1CN1CC[C@H]2OCC[C@@H](C(=O)N3CCCO3)[C@@H]2C1 | -14.86
2 | Cl.Cn1ccnc1N1CCN(C(=O)Cc2ccccc2)CC1 | 103.6
3 | COCCOCC(=O)Nc1ccc(C)cc1Cl | 120.1
4 | CC(NC(=O)c1ccoc1)C(=O)N(C)Cc1ccsc1 (stereo unspecified) | 8.82
5 | CCc1ncncc1C(=O)N1CCN(Cc2cscn2)CC1 | 108.1
6 | Cc1c[nH]c(CN(C)C(C(=O)O)c2c(F)cccc2Cl)n1 (stereo unspecified) | 11.8
7 | Cn1cc(CNCCNC(=O)Cc2ccccc2)c(-c2cccnc2)n1 | 13.61
8 | OC1(CNCCSc2ccccn2)CNCCOC1 (stereo unspecified) | -26.11
9 | CCNC(=O)N(C)CCCc1n[nH]c(N)c1C#N | -6.653
10 | O=C(NC[C@H]1OC[C@@H](NC2CCC(F)(F)CC2)[C@@H]1O)Nc1ccccc1 | -10.14
11 | O=C(O)C(F)(F)F.O=S(=O)(C1CC1)N1CCC2(CC1)CC(Oc1cccnc1)CO2 (stereo unspecified) | 3.761
12 | CC(=O)c1ccc(OCC(=O)NC(C)CCc2ccco2)cc1 (stereo unspecified) | -8.021
13 | CCc1ncncc1C(=O)NCCN1CCC(C)CC1 | 6.983
14 | Cc1noc(C(C)N2CCN(CCN3CCCC3=O)CC2)n1 (stereo unspecified) | 121
15 | O=C1CO[C@@H]2CN(S(=O)(=O)c3ccccc3)C[C@H]2N1CC1CC1 | -2.601
16 | Cc1c(C(=O)NC2CCCOc3cc(Cl)ccc32)cnn1C (stereo unspecified) | 96.08
17 | Cc1cnn(C2CCCN(C(=O)c3c(C)oc(C)c3C)C2)c1 (stereo unspecified) | 2.216
18 | Cc1noc(CCCC(=O)NC(C)c2cccnc2)n1 (stereo unspecified) | -10.11
19 | CC(C)NC(=O)c1nc2c(s1)CCCN2C(C)C | 3.81
20 | CN(Cc1ccncc1)C(=O)NCc1cn(-c2ccccc2)nn1 | -7.371
21 | CC(C)(O)CCc1ccc(C(=O)NCCC2CCCOC2)cc1 (stereo unspecified) | -14.7

Row | SMILES | Percent Effect [%]
22 | COCCN1C[C@H]2CCN(C(=O)Nc3ccccc3C)CC[C@H]2S1(=O)=O | -14.97
23 | O=C1CC2(CCCCN2C(=O)c2ccoc2)CN1Cc1ccccc1 (stereo unspecified) | -18.39
24 | O=C(O)c1cc(S(=O)(=O)Nc2ccc(F)cc2F)cc2c1OCCO2 | 104.7
25 | COc1ccc(CN2CCCC2)cc1Oc1cccc(C#N)n1 | 4.454
26 | CCc1noc(CN2CCCN(C(N)=O)CC2)n1 | -3.109
27 | Cc1ncc(CNC(=O)c2nn(C)c3c2CS(=O)(=O)CC3)s1 | 8.614
28 | CCc1c(C(=O)N2CCCC(N(C)C)C2)cnn1C(C)(C)C (stereo unspecified) | 105.9
29 | Cc1ccc(C(C)NC(=O)N2CCN(C(=O)CC(F)(F)F)CC2)o1 (stereo unspecified) | -14.24
30 | CCc1n[nH]c(C2CN(C(=O)c3csnn3)CCO2)n1 (stereo unspecified) | 5.505
31 | CC(CNC(=O)OC(C)(C)C)N(C)C(=O)COc1ccccc1C#N (stereo unspecified) | 101.4
32 | COCCCN1CCCN(C(C)C(=O)Nc2cccc(I)c2)CC1 (stereo unspecified) | 23.62
33 | Fc1ccc(Cn2ncc3c2CN(c2ncccn2)C3)cc1 | -12.4
34 | CCN(Cc1nc(COC)no1)C[C@]1(O)CCCN2CCCC[C@@H]21 | -7.865
35 | COc1ccc2c(c1)CN(Cc1ccco1)C(=O)CCN2CC(C)(C)O | 126.9
36 | CC(=O)NCC(=O)N1CCc2c(CN(C)C)nn(C(C)C)c2C1 | -2.95
37 | Cn1c2c(c(=O)n1C)CN(C(=O)c1ccncc1F)CCC2 | 104.3
38 | CCc1ncc2c(n1)CN(CC(=O)NCCOc1ccccc1)CC2 | -2.298
39 | CCN(C1CCS(=O)(=O)C1)S(=O)(=O)c1cccc2cc(C)cnc12 (stereo unspecified) | 2.36
40 | O=c1c(CN2CCOCC2)coc2ccc(Cl)cc12 | 14.49
41 | CC(C)c1nsc(N2CCc3sccc3C2)n1 | -3.315
42 | CN1CCN(C)C2(CCN(C(=O)CC(F)(F)F)CC2)C1=O | 104

Row | SMILES | Percent Effect [%]
43 | Cc1cnn(CC2CN(Cc3nc(N)c4ccccc4n3)CCO2)c1 (stereo unspecified) | 9.564
44 | Cc1cc(CN(C)C(=O)c2ccnc(N(C)C)c2)no1 | -7.552
45 | Cc1nc(C)n(CC2CCCN2c2ncnc3c2CCC3)n1 (stereo unspecified) | -5.699
46 | CCN1CCNC(=O)C12CCN(S(=O)(=O)c1ccc(OC)cc1)CC2 | 15.65
47 | CN(C)C(=O)N1CCC(c2nc3ccc(-c4ccccc4)cn3n2)CC1 | 107
48 | CCCC(C)CN1CCC(n2cc(C3CCCC3)nn2)CC1 (stereo unspecified) | 0.2453
49 | O=C(c1cc(-c2ccn(CC3CC3)n2)n2ccccc12)N1CCCO1 | -14.88
50 | C=C(C)CN1CCC(NC(=O)NCCc2cccc(C(N)=O)c2)CC1 | -8.268
51 | CN(C)C(=O)c1cc2ncc(C(=O)NC3CC3)cc2n1C | 122.1
52 | Cc1ccc(OCC(=O)Nc2cnccc2SCCCO)cc1C | -7.18
53 | CC(C)C(Sc1nccn1C1CC1)C(=O)NCc1cccnc1 (stereo unspecified) | 93.78
54 | Cc1c(NC(C)C(C)C)cccc1C(=O)NCc1ccnn1C (stereo unspecified) | 9.043
55 | CCO[C@@H]1CC[C@H]2[C@H]1OCCN2CCOCc1ccccc1.O=C(O)C(F)(F)F | -21.46
56 | NC(=O)C1CCN(Cn2nc(-c3ccc(F)cc3)oc2=O)CC1 | -1.438
57 | Cc1nccnc1-n1c(COCC(=O)O)nc2c(C)cccc21 | -2.278
58 | CN1CCN(c2ncnc3c2CCN(S(=O)(=O)C2CC2)CC3)CC1.O=C(O)C(F)(F)F | 114.5
59 | O=c1cc(Cn2cncn2)nc2n1CCCN(CC1CCOCC1)C2 | -15.84
60 | COc1ccc(N(C)C(=O)c2ccc(Cl)c(S(C)(=O)=O)c2)cn1 | -5.224
61 | Cc1nnc(CNC(=O)CC2CCc3ccccc32)o1 (stereo unspecified) | 1.636

Reference: ChEMBL document CHEMBL3988442, “University of Dundee, Small-Polar-MMV Screening Library” (2021)
